Experimental data from PubChem BioAssay (Tox21).
Inconclusive results are not listed. A call without a number means that no potency is given here. Values without a mark were called inactive. Calls of active or inactive are those of the source. Unless noted, calls come from the whole dose curve.

Key:
[1] = qHTS assay to identify small molecule antagonists of the vitamin D receptor (VDR) signaling pathway - cell viability counter screen (AID 743225; active = well fitted curve in the direction sought with a large enough effect in the repeat runs; an effect the other way counts as inactive or inconclusive; note: nearly all actives have a fitted effect of over 50% in size)
Method in brief: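 Cytotoxicity toward the VDR-bla HEK 293T line was scored by ATP-based CellTiter-Glo luminescence, read in the wells already used for the beta-lactamase readout after 16 h compound treatment under 3 nM 1-alpha,25-dihydroxyvitamin D3 stimulation.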

[2] = qHTS assay to identify small molecule agonists of the NFkB signaling pathway (AID 1159509; active = well fitted curve in the direction sought with a large enough effect in the signal ratio in the repeat runs, not every such curve was filed as active; the % refers to the signal ratio; note: series mostly up to about 61 µM)
Method in brief: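 Pathway activation was measured in ME-180 cells stably expressing beta-lactamase under NF-kB response element control. Substrate cleavage was read as the 460/530 nm emission shift after 5 hr compound incubation.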

[3] = qHTS assay to identify small molecule agonists of the NFkB signaling pathway - cell viability counter screen (AID 1159515); note: series mostly up to about 61 µM; nearly all actives have a fitted effect of over 55% in size
Method in brief: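 ME-180 NFkB-bla cells, 2,000/well; overnight attach; compound 5 hr, 37 C/5% CO2; LiveBLAzer substrate 1.5 hr RT; then CellTiter-Glo in same wells, 30 min RT, luminescence read.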

[4] = qHTS assay to identify small molecule agonists of the endoplasmic reticulum stress response signaling pathway (AID 1159516; active = well fitted activation curve with a large enough effect in the signal ratio in the repeat runs, not every such curve was filed as active; the % refers to the signal ratio)
Method in brief: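 HeLa ESRE-bla reporter line; cpd 5 h, 37 C/5% CO2; LiveBLAzer B/G FRET substrate 2 h RT; ex 405, em 460/530 nm.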

[5] = qHTS assay to identify small molecule agonists of the endoplasmic reticulum stress response signaling pathway - cell viability counter screen (AID 1159517);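 note: HeLa cells carrying an ER stress response element beta-lactamase reporter; series mostly up to about 61 µM; nearly all actives have a fitted effect of over 50% in size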
Method in brief: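 In parallel with the ESRE reporter read, cytotoxicity was scored by CellTiter-Glo luminescence (30 min, room temperature) on HeLa ESRE-bla cells dosed for 5 hr.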

[6] = biological target: Nuclear receptor ROR-gamma (Homo sapiens) (UniProt P51449); assay: qHTS assay to identify small molecule antagonists of the retinoid-related orphan receptor gamma (ROR-gamma) signaling pathway (AID 1159521; active = well fitted curve in the direction sought with a large enough effect in the repeat runs; an effect the other way counts as inactive or inconclusive;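 note: CHO cells with doxycycline inducible ROR-gamma driving an RORE luciferase reporter; top concentration of the series differs between compounds; nearly all actives have a fitted effect of over 50% in size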)
Method in brief: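 Readout: ONE-Glo luciferase luminescence, 30 min at room temperature. System: Tet-on RORγ CHO, RORE-LUC. Sequence: compound 2 h, doxycycline 1 uM final, 16 h at 37 C.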

[7] = qHTS assay to identify small molecule agonists of the AP-1 signaling pathway - cell viability counter screen (AID 1159525); note: nearly all actives have a fitted effect of over 55% in size
Method in brief: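 Same-well cytotoxicity counter screen of the Tox21 10K library in ME-180 cells. The readout is ATP-dependent luminescence after 5 h compound treatment. Data are normalised to DMSO and tetra n-octyl ammonium bromide controls.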

[8] = qHTS assay to identify small molecule agonists of the AP-1 signaling pathway (AID 1159526)
[9] = biological target: Retinoic acid receptor RXR-alpha (Homo sapiens) (UniProt P19793); assay: qHTS assay to identify small molecule agonists of the RXR signaling pathway (AID 1159527); note: nearly all actives have a fitted effect of over 35% in size; note: potency is the fitted concentration of half-maximal effect
Method in brief: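 Reporter activation is measured as beta-lactamase activity via FRET substrate cleavage (emission 460/530 nm) in HEK 293T cells expressing an RXR-alpha-driven bla construct, following 16 hr compound exposure at 37 C.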

[10] = qHTS assay to identify small molecule antagonists of the retinoid-related orphan receptor gamma (ROR-gamma) signaling pathway - cell viability counter screen (AID 1159520; active = well fitted curve in the direction sought with a large enough effect in the repeat runs; an effect the other way counts as inactive or inconclusive; note: nearly all actives have a fitted effect of over 50% in size)
Method in brief: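 Tet-on ROR gamma CHO cells were given compounds for 2 hr, then doxycycline hyclate at 1 uM final, and incubated 16 hr at 37 C. Viability was measured as ATP content by CellTiter-Glo luminescence.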

Chain of Retinoic acid receptor RXR-alpha (Homo sapiens) (P19793 whole entry, looked up): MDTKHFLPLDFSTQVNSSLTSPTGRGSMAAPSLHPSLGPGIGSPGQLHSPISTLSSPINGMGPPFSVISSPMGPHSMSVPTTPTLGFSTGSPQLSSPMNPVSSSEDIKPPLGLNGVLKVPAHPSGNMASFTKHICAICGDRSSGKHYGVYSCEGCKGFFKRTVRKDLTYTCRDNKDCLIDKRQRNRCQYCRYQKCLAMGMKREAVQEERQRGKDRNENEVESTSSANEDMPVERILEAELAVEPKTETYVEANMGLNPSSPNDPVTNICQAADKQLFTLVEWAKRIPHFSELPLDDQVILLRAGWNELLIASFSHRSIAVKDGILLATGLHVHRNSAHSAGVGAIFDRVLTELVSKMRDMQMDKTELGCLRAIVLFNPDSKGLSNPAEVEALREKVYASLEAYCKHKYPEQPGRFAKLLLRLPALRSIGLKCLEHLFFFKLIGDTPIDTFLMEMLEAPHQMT

COc1cc2c(cc1OC)CN(C(=O)[C@H](C)N[C@@H](CCc1ccccc1)C(=O)O)[C@H](C(=O)O)C2
outcome [1]: inactive | outcome [2]: inactive | outcome [3]: inactive | outcome [4]: inactive | outcome [5]: inactive | outcome [6]: inactive | outcome [7]: inactive | outcome [8]: inactive | Potency [9]: inactive

CC1CC(=O)CC(C)(C)C1 (stereo not given)
outcome [1]: inactive | outcome [2]: inactive | outcome [3]: inactive | outcome [4]: inactive | outcome [5]: inactive | outcome [10]: inactive | outcome [7]: inactive | outcome [8]: inactive | Potency [9]: inactive

CCCCCCCCCCCCCCCCCC#N
outcome [1]: inactive | outcome [2]: inactive | outcome [3]: inactive | outcome [4]: inactive | outcome [5]: inactive | outcome [6]: inactive | outcome [7]: inactive | outcome [8]: inactive | Potency [9]: inactive

CCOc1cccc(N)c1
outcome [1]: inactive | outcome [2]: inactive | outcome [3]: inactive | outcome [4]: inactive | outcome [5]: inactive | outcome [10]: inactive | outcome [6]: inactive | outcome [7]: inactive | outcome [8]: inactive | Potency [9]: inactive

COC(=O)c1cc(Cl)cc(Cl)c1
outcome [2]: inactive | outcome [3]: inactive | outcome [4]: inactive | outcome [5]: inactive | outcome [6]: inactive | outcome [7]: inactive | outcome [8]: inactive | Potency [9]: inactive

CCCC(=O)OC/C=C(\C)CCC=C(C)C
outcome [2]: inactive | outcome [3]: inactive | outcome [4]: inactive | outcome [5]: inactive | outcome [6]: inactive | outcome [7]: inactive | outcome [8]: inactive | Potency [9]: inactive

C=CC/C=C/C
outcome [1]: inactive | outcome [2]: inactive | outcome [3]: inactive | outcome [4]: inactive | outcome [5]: inactive | outcome [6]: inactive | outcome [7]: inactive | outcome [8]: inactive | Potency [9]: inactive

OCC1(CO)COCOC1
outcome [1]: inactive | outcome [2]: inactive | outcome [3]: inactive | outcome [4]: inactive | outcome [5]: inactive | outcome [10]: inactive | outcome [6]: inactive | outcome [7]: inactive | outcome [8]: inactive | Potency [9]: inactive

Cc1ccnc(N)c1
outcome [1]: inactive | outcome [2]: inactive | outcome [3]: inactive | outcome [4]: inactive | outcome [5]: inactive | outcome [10]: inactive | outcome [6]: inactive | outcome [7]: inactive | outcome [8]: inactive | Potency [9]: inactive

C/C(=C1\CCOC(=O)S1)N(C=O)Cc1cnc(C)nc1N
outcome [2]: inactive | outcome [3]: inactive | outcome [4]: inactive | outcome [5]: inactive | outcome [6]: inactive | outcome [7]: inactive | outcome [8]: inactive | Potency [9]: inactive

COC(=O)c1ccccc1C(=O)O
outcome [2]: inactive | outcome [3]: inactive | outcome [4]: inactive | outcome [5]: inactive | outcome [6]: inactive | outcome [7]: inactive | outcome [8]: inactive | Potency [9]: 21.9 µM (active)

C[C@]12CCC(=O)C=C1CC[C@H]1[C@@H]3CC[C@](O)(C(=O)CO)[C@@]3(C)C[C@H](O)[C@@]12F
outcome [1]: inactive | outcome [2]: inactive | outcome [3]: inactive | outcome [4]: inactive | outcome [5]: inactive | outcome [10]: inactive | outcome [6]: inactive | outcome [7]: inactive | outcome [8]: inactive | Potency [9]: inactive

NCc1ccc(S(N)(=O)=O)cc1
outcome [2]: inactive | outcome [3]: inactive | outcome [4]: inactive | outcome [5]: inactive | outcome [6]: inactive | outcome [7]: inactive | outcome [8]: inactive | Potency [9]: inactive

O=C1OCCO1
outcome [1]: inactive | outcome [2]: inactive | outcome [3]: inactive | outcome [4]: inactive | outcome [5]: inactive | outcome [10]: inactive | outcome [6]: inactive | outcome [7]: inactive | outcome [8]: inactive | Potency [9]: inactive

O=C1NC(c2ccccc2)(c2ccccc2)C(=O)N1COP(=O)(O)O
outcome [1]: inactive | outcome [2]: inactive | outcome [3]: inactive | outcome [4]: inactive | outcome [5]: inactive | outcome [10]: inactive | outcome [6]: inactive | outcome [7]: inactive | outcome [8]: inactive | Potency [9]: inactive

CC(=O)CCc1ccc(OC(C)=O)cc1
outcome [1]: inactive | outcome [2]: inactive | outcome [3]: inactive | outcome [4]: inactive | outcome [5]: inactive | outcome [10]: inactive | outcome [6]: inactive | outcome [7]: inactive | outcome [8]: inactive | Potency [9]: inactive

C[C@@H](O)C(=O)O
outcome [1]: inactive | outcome [2]: inactive | outcome [3]: inactive | outcome [4]: inactive | outcome [5]: inactive | outcome [6]: inactive | outcome [7]: inactive | outcome [8]: inactive | Potency [9]: inactive

CC(Oc1cc(Cl)ccc1Cl)C(=O)O (stereo not given)
outcome [1]: inactive | outcome [2]: inactive | outcome [3]: inactive | outcome [4]: inactive | outcome [5]: inactive | outcome [6]: inactive | outcome [7]: inactive | outcome [8]: inactive | Potency [9]: inactive

CC1(C)O[C@H]2CC(=O)OC[C@]23[C@H]2CC[C@@]4(C)[C@H](c5ccoc5)OC(=O)[C@H]5O[C@]54[C@]2(C)C(=O)C[C@@H]13
outcome [1]: inactive | outcome [2]: inactive | outcome [3]: inactive | outcome [4]: inactive | outcome [5]: inactive | outcome [10]: inactive | outcome [6]: inactive | outcome [7]: inactive | outcome [8]: inactive | Potency [9]: inactive

CCOc1ccccc1OCC1CNCCO1 (stereo not given)
outcome [1]: inactive | outcome [2]: inactive | outcome [3]: inactive | outcome [4]: inactive | outcome [5]: inactive | outcome [10]: inactive | outcome [6]: inactive | outcome [7]: inactive | outcome [8]: inactive | Potency [9]: inactive

OCCN1CCOCC1
outcome [1]: inactive | outcome [2]: inactive | outcome [3]: inactive | outcome [4]: inactive | outcome [5]: inactive | outcome [6]: inactive | outcome [7]: inactive | outcome [8]: inactive | Potency [9]: inactive

Cc1cccc(Cl)c1
outcome [1]: inactive | outcome [2]: inactive | outcome [3]: inactive | outcome [4]: inactive | outcome [5]: inactive | outcome [6]: inactive | outcome [7]: inactive | outcome [8]: inactive | Potency [9]: inactive

Cc1ccc(C(=O)O)cc1[N+](=O)[O-]
outcome [2]: inactive | outcome [3]: inactive | outcome [4]: inactive | outcome [5]: inactive | outcome [6]: inactive | outcome [7]: inactive | outcome [8]: inactive | Potency [9]: inactive

O=Cc1ccccc1Cl
outcome [1]: inactive | outcome [2]: inactive | outcome [3]: inactive | outcome [4]: inactive | outcome [5]: inactive | outcome [10]: inactive | outcome [6]: inactive | outcome [7]: inactive | outcome [8]: inactive | Potency [9]: inactive
